In all, about 35,000 sequences were measured (“fluorescence intensity (a.u.)”: median about 10,000, highest 2% from about 52,000 on). This is one part of a sample in which the highest values are shown more often than they occur.

The test concerns the target T1, OsWOX13 (Oryza sativa, UniProt Q5QMM3 1-267).
T1 sequence: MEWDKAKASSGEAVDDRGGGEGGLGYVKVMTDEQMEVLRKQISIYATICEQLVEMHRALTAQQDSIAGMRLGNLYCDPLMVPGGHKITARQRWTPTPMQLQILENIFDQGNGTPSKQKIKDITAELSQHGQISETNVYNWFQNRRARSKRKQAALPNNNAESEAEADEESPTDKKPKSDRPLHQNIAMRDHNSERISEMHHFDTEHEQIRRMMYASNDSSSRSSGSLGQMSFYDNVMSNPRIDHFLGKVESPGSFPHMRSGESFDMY
Nature of the test: protein-binding microarray (RPBM); PBS, 2% BSA, 51.3 ng/ul salmon testes DNA, 50 uM zinc acetate, 200 nM TF, 25 C, 1 h; high values mean tight binding. The following applies: protein: recombinant; tags: N-terminal polyhistidine and DsRed monomer fusion (pET32a); label: CyDye5-dUTP incorporated in the synthesized complementary strand; 3' TTTTT single-stranded linker to array surface; dsDNA, one strand shown. The gist of the method:
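Ni–NTA purification followed expression in E. coli BL21-CodonPlus of transcription factors fused N-terminally to a polyhistidine tag and DsRed. At 200 nM in PBS with 2% BSA, salmon testes DNA and 50 µM zinc acetate, the protein was incubated for 1 h at 25 °C with a custom Agilent array that had been primer-extended with Cy5-dUTP and blocked with 2% BSA. After washing, the array was read on an Axon 4000B scanner. The binding signal is per-feature fluorescence intensity in arbitrary units.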
As to “GAGGCCAATCAGGTTGATGATGAAGAGGATGATTTCAGCGCGGAGTCACCTAGTGCAG”, the binding signal was 18200 fluorescence intensity (a.u.).
“TGCTCAATCACACACACACACGCGTGTAATATTAAGATTTCGGAGTCACCTAGTGCAG”: the binding signal is 10500 fluorescence intensity (a.u.).
As to “CAGTGTGATTTAAGAATTTTCAACTGTAAAAGAATAGGAGCGGAGTCACCTAGTGCAG”, the binding signal is 10000 fluorescence intensity (a.u.).
As to “ACGATCAAATTTAGACATGGAAACTCGTGACTGTGCTTATCGGAGTCACCTAGTGCAG”, the binding signal was 6550 fluorescence intensity (a.u.).
For “TTGATTGGAAAGATTGGAAAGAATTGAATGCGAATTGGTACGGAGTCACCTAGTGCAG”, the binding signal was 34500 fluorescence intensity (a.u.).
For “AAGGAAAATTAATAGCATACAGGCATGCATTTACGTACTTCGGAGTCACCTAGTGCAG” the value was 5500 fluorescence intensity (a.u.); for “TCTTTGATTGGTGGCGGTGTTGAATTGAATTGAATTGATCCGGAGTCACCTAGTGCAG”, 46300 fluorescence intensity (a.u.); for “CCGGATTGCTGGATCATTTTCTTCTCGGCCCATTGGACTCCGGAGTCACCTAGTGCAG”, 3410 fluorescence intensity (a.u.).
With “ATTTTGGTTGATTTGTAAACAGAGGGATTAATTTGTGCATCGGAGTCACCTAGTGCAG”, the binding signal is 15400 fluorescence intensity (a.u.).
For “ATTATTGAACGAATGATTATCGTAGATTATACATCTAGCCCGGAGTCACCTAGTGCAG”, the binding signal is 28400 fluorescence intensity (a.u.).
Consider “GTTTGTTAATTATTCACTAATCTCTAGTACTATAGTTGTACGGAGTCACCTAGTGCAG”, for which the binding signal was 17100 fluorescence intensity (a.u.).
In the case of “GTATGGATCACCTGATTAATTGGGCCGTCGTTCCATTCCCCGGAGTCACCTAGTGCAG”, the binding signal was 9310 fluorescence intensity (a.u.).
“CTATCATATTGACAGCTTTGTAATTGCTTTTGACAGGTTCCGGAGTCACCTAGTGCAG”: the binding signal is 26400 fluorescence intensity (a.u.).
Take “AGTTATTGACAGTGACTAATCTACCTAATCCGTAGATTAACGGAGTCACCTAGTGCAG”: the binding signal was 12500 fluorescence intensity (a.u.).
With “CTAATCAAAATGTAATTAACTCATTTATATATTACGGAAACGGAGTCACCTAGTGCAG”, the binding signal is 21800 fluorescence intensity (a.u.).
As to “ACACACAGCGGCAAAATTGACACATTACACATCAGGAATCCGGAGTCACCTAGTGCAG”, the binding signal is 5060 fluorescence intensity (a.u.).
On to “GATTCCCTTCTTTTCTTTGGTTGATTTCTTTCTGTATTTCCGGAGTCACCTAGTGCAG”, for which the binding signal was 5880 fluorescence intensity (a.u.).
Regarding “CCTAATTACGCCATGATTTGATAATATGATGCTACAATAACGGAGTCACCTAGTGCAG”, the binding signal was 39600 fluorescence intensity (a.u.).
Take “TTGATTAGATGCGCTGTGTGGCTTCTTGTTCAGTGACAGGCGGAGTCACCTAGTGCAG”: the binding signal was 32400 fluorescence intensity (a.u.).
On to “TAAAACTTAATTAATTATACGTTAATATTACCTCGTTTTGCGGAGTCACCTAGTGCAG”, for which the binding signal is 53900 fluorescence intensity (a.u.).
In the case of “ACAACCAACTGATTGAAGACGTCCACGTGCTTCCTAAGATCGGAGTCACCTAGTGCAG”, the binding signal is 35200 fluorescence intensity (a.u.).
Take “GAGCAGCAGCTTAATTGGATCATCGAATCTCGCACCGCCACGGAGTCACCTAGTGCAG”: the binding signal is 4860 fluorescence intensity (a.u.).
The result for “CGATGATTGTTAGTATACACTATATGTATGGTGTTTATCCCGGAGTCACCTAGTGCAG” reads 40600 fluorescence intensity (a.u.); that for “CTGATTAAGATCACTAATTGATCTGTCCACATTGCATCCTCGGAGTCACCTAGTGCAG”, 54800 fluorescence intensity (a.u.); that for “AATTAATTTAGCCCCTAATTAATTAGCAGCCAATCAACGGCGGAGTCACCTAGTGCAG”, 54000 fluorescence intensity (a.u.).
With “TTCGAATCTCTGATTGGGAGTTCAGGTCAGAGACGTTCAGCGGAGTCACCTAGTGCAG”, the binding signal was 14700 fluorescence intensity (a.u.).
In the case of “CTATAATTTCTGGTTACGGTGGTGACAAGTCATGTGGGCTCGGAGTCACCTAGTGCAG”, the binding signal was 13900 fluorescence intensity (a.u.).
On to “GTGATGAGTGATGACCCGGAGAATGAGAGAGGCGACTGTGCGGAGTCACCTAGTGCAG”, for which the binding signal was 3800 fluorescence intensity (a.u.).
Take “TAACTAATTATTAATTGTTTTCCTATCATTTGATTCATTGCGGAGTCACCTAGTGCAG”: the binding signal was 53200 fluorescence intensity (a.u.).
In the case of “TGTATGATTTATGTATAATTAGAGATATACAATCATATAACGGAGTCACCTAGTGCAG”, the binding signal was 16900 fluorescence intensity (a.u.).
Turning to “TTAAAATTAACTTTAAAATTTAAATTTAGATTTTAATTTTCGGAGTCACCTAGTGCAG”, the binding signal is 25700 fluorescence intensity (a.u.).
On to “GAAATTATTTGAAATTTTGACTGATTTTGAATGAATTTGACGGAGTCACCTAGTGCAG”, for which the binding signal was 15200 fluorescence intensity (a.u.).
For “TATTACATCGATCATATTGATTGTCGATTAGTACACCTTACGGAGTCACCTAGTGCAG” the value was 5790 fluorescence intensity (a.u.); for “CATCAATTAATTGACATGATACTATCTACCTTGCGTGTCGCGGAGTCACCTAGTGCAG”, 65000 fluorescence intensity (a.u.); for “CTGATGATTGGTCAGCAGAGAAGACAGGTGGGATATCGAGCGGAGTCACCTAGTGCAG”, 52900 fluorescence intensity (a.u.).
Turning to “TCTAATTAATCCATGATTAGCCTATGTGATGCTACAGTAACGGAGTCACCTAGTGCAG”, the binding signal was 25100 fluorescence intensity (a.u.).
For “TAGTTATATTTGATTATCTTGCGAACCTATATATAATATGCGGAGTCACCTAGTGCAG” the value was 5250 fluorescence intensity (a.u.); for “CAGGTGTGATTGAAGTGATGTACTCAACTTACACCCGGGCCGGAGTCACCTAGTGCAG”, 54400 fluorescence intensity (a.u.).
As to “ACAGTTCCTTTGTGCCAATCATTGAACCCGGGAATGCTGGCGGAGTCACCTAGTGCAG”, the binding signal is 4780 fluorescence intensity (a.u.).
The result for “AACTTGCATACCAGTGGAATTCTTCAGGCTGGTCATGGAGCGGAGTCACCTAGTGCAG” reads 65500 fluorescence intensity (a.u.); that for “ATGAATTAGATTAGATGTATATTTGAGGGAGTTAAAGTGGCGGAGTCACCTAGTGCAG”, 20800 fluorescence intensity (a.u.).
Regarding “GTGCATTATCGATCATAATTAGCAGGTGAGAGATATTTAACGGAGTCACCTAGTGCAG”, the binding signal is 4060 fluorescence intensity (a.u.).
Consider “TCTAAATCATTTTAATCATGGTACAGATCTACTGATAATACGGAGTCACCTAGTGCAG”, for which the binding signal was 7740 fluorescence intensity (a.u.).
With “ATGCCTGATTGGAAATCTACTATTACTATTCATGATACCGCGGAGTCACCTAGTGCAG”, the binding signal was 58500 fluorescence intensity (a.u.).
The result for “GTGACATCATAATTTAGATTTAACTTATTCGTGCATATTACGGAGTCACCTAGTGCAG” reads 9460 fluorescence intensity (a.u.); that for “AATATAAATTTAGATTAGCAGTGGTAAGAAGAGGGACGTCCGGAGTCACCTAGTGCAG”, 22600 fluorescence intensity (a.u.).
As to “AAGAGATTGGAATCGGGCGTACCGGAGAACTTTGGAGATGCGGAGTCACCTAGTGCAG”, the binding signal is 12100 fluorescence intensity (a.u.).
For “CAAAACAGACATAATCTTGTTGGACAGACGTAGCCATGAACGGAGTCACCTAGTGCAG”, the binding signal is 12500 fluorescence intensity (a.u.).
Take “GTTGATGAGAGTGAAATTTGATTGACAAAGGATTGACTGGCGGAGTCACCTAGTGCAG”: the binding signal is 64400 fluorescence intensity (a.u.).
“ATTTAGACAGGTTCCAACCTCCTTGATAACAGTTAAAACCCGGAGTCACCTAGTGCAG”: the binding signal is 7950 fluorescence intensity (a.u.).
Regarding “ATTAATTAAAGCTAATTAAACGATGTTGTTTATTAGGCTTCGGAGTCACCTAGTGCAG”, the binding signal is 58700 fluorescence intensity (a.u.).
“ATGAATAAGCTATTAGATTGACTATAGATAAATTGGAGCTCGGAGTCACCTAGTGCAG”: the binding signal is 18200 fluorescence intensity (a.u.).
Consider “AAATCCCACTCCAATCACCACCACCTCTTCTCCAATTCCACGGAGTCACCTAGTGCAG”, for which the binding signal is 3840 fluorescence intensity (a.u.).
Take “CAAACAGTCAATTAGGCCTAAACAAGTTGCTACGAGCTAGCGGAGTCACCTAGTGCAG”: the binding signal was 33200 fluorescence intensity (a.u.).

For the origin of these results see PMC7819943, “Rice protein-binding microarrays: a tool to detect cis-acting elements near promoter regions in rice”.
